KB-3-1 tox: kills parental KB-3-1 adenocarcinoma cells | AID 1347075 | KB-3-1 viability, CellTiter-Glo ATP luminescence, 72 h | Potency, µM (highest dose often 46.1 µM), hits mostly cytotoxic | hit rate 1.4% among 400,000; also: nearly all actives have a fitted effect of over 60% in size
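72 h, 37 °C compound treatment of KB-3-1 parental cells; CellTiter-Glo added, 10 min, luminescence read. Data corrected against DMSO-only plates and normalized before curve fitting.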
HT1080 IDH1KD tx: toxicity to HT-1080 IDH1 knockdown cells (counter line); HT-1080 IDH1 knockdown viability, ATP luminescence, 48 h; hit rate 2% among 360,000; Potency, µM (titrated, usually from 46.1 µM), most hits filed as cytotoxic
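Assay cells: HT-1080 with IDH1 knockdown, 750 per well, RPMI/5% FBS. Exposure: 48 h at 37 °C following 2 h pre-incubation. Read: CellTiter-Glo luminescence; fitted concentration-response, curve class assigned.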
ATXN2 expr inh: ATXN2 expression inhibition. HEK-293 ATXN2-luciferase reporter, luminescence, 24 h. Potency, µM (series often up to 57 µM), actives largely listed as inhibitors. hit rate 0.72% among 360,000; also: nearly all actives have a fitted effect of over 55% in size
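ATXN2-luciferase reporter cells (luciferase flanked by upstream and downstream ATXN2 gene portions) were treated 24 h at 37 °C with compounds at up to 57 uM. SteadyGlo luminescence gave expression; GF-AFC fluorescence gave viability.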
HT1080-NT tox: kills 2HG-producing HT-1080-NT fibrosarcoma cells. HT-1080-NT fibrosarcoma viability, CellTiter-Glo ATP luminescence, 48 h. Potency, µM (top dose mostly 46.1 µM), actives largely listed as cytotoxic. hit rate 1.6% among 360,000. AID 686970;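 also: NT is the 2HG producing partner of a matched IDH1 knockdown line; nearly all actives have a fitted effect of over 55% in size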
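HT-1080-NT; 750 cells/well; 5% FBS RPMI; 48 h compound, 37 degrees C; CellTiter-Glo luminescence; curve fitting and curve-class assignment.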
KB-V1 cytotox: kills drug-selected multidrug resistant KB-V1 cells; KB-V1 MDR cells viability, CellTiter-Glo, 72 h; Potency, µM (series often up to 46.1 µM), actives largely listed as cytotoxic; hit rate 3.4% among 400,000; also: nearly all actives have a fitted effect of over 60% in size
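Following 72 h at 37 degrees C with compound, KB-V1 cell viability was read by CellTiter-Glo luminescence, medium being phenol-red-free DMEM plus 10% FBS; concentration-response parameters came from normalized, curve-fitted qHTS data.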
ATXN viability: viability counter-screen for ATXN expression inhibitors. AID 651635. S2 cells (HEK-293 line with an ATXN2-luciferase reporter) viability, CellTiter-Fluor protease fluorescence, 24 h. hit rate 0.49% among 400,000. Potency, µM (titrated, usually from 56.7 µM), actives largely listed as cytotoxic; also: nearly all actives have a fitted effect of over 40% in size
Of the large screens only hits and unclear results are named; the others gave an inactive call. Most compounds without a hit are left out; they make up all but 6.2% or so of the library. Calls follow the shape of the dose curve; as a rule, active = well fitted curve in the direction sought with a large enough effect; inconclusive = small, poorly fitted or top-dose-only effect, or another doubt; inactive = no such curve, though single readings can be large; an effect the other way counts as inactive or inconclusive.

CCOC(=O)C1=C(C)NC(=S)NC1c1ccc(-c2ccc(Cl)cc2)o1 (stereo unspecified)	KB-3-1 tox inconclusive, KB-V1 cytotox 8.2µM, ATXN viability inconclusive
COc1ccc(/C=C/C(=O)N2CCN(c3ccccc3)CC2)cc1S(=O)(=O)N1CCOCC1	KB-V1 cytotox 7.3µM, ATXN viability inconclusive
Cc1nn(Cc2ccccc2)c(=O)c2nn(-c3ccc(Cl)cc3)c(C)c12	KB-V1 cytotox 8.2µM
Cc1ccc(S(=O)(=O)Nc2ccc(Cl)cc2O)cc1	KB-3-1 tox inconclusive, HT1080 IDH1KD tx inconclusive, HT1080-NT tox inconclusive, KB-V1 cytotox 20.6µM (no result: ATXN2 expr inh, ATXN viability)
CCn1c(CC(=O)Nc2cccc(Cl)c2Cl)nnc1SCCOc1ccc(OC)cc1	KB-V1 cytotox 21µM
COc1cccc(CN2C(=O)NC(C)(C3CCN(Cc4cc(F)cc(F)c4)CC3)C2=O)c1OC (stereo unspecified)	none (no result: KB-3-1 tox, HT1080 IDH1KD tx, ATXN2 expr inh, HT1080-NT tox, KB-V1 cytotox)
O=C(CCS(=O)(=O)Cc1ccccc1F)N1CCc2ccccc2C1	none
C/C(=N\OCC(=O)Nn1c(C)nc2ccccc2c1=O)c1ccccc1	KB-V1 cytotox 16µM
O=C(Cn1cnc([N+](=O)[O-])c1)Nc1cc(Oc2ccc(Cl)cc2Cl)cc([N+](=O)[O-])c1	KB-3-1 tox inconclusive, HT1080 IDH1KD tx inconclusive, ATXN2 expr inh inconclusive, HT1080-NT tox 21µM
Clc1ccc2oc(-c3ccccc3)cc(=NCCCN3CCOCC3)c2c1	KB-3-1 tox inconclusive, HT1080 IDH1KD tx inconclusive, HT1080-NT tox inconclusive, KB-V1 cytotox 20.6µM (no result: ATXN viability)
CC(C)=NOc1cc(NC(=O)CCl)cc([N+](=O)[O-])c1	KB-3-1 tox 18µM, HT1080 IDH1KD tx 9.2µM, ATXN2 expr inh inconclusive, HT1080-NT tox 5.8µM, KB-V1 cytotox 16µM, ATXN viability 25µM
C/C(=N\Nc1nc2ccccc2c(=O)n1O)c1ccco1	KB-3-1 tox 21µM, KB-V1 cytotox 15µM
CCn1ccc2cc(S(=O)(=O)N3CCC(C(=O)NCc4cccc(C)c4)CC3)ccc21	none (no result: HT1080 IDH1KD tx, HT1080-NT tox)
COc1cc(OC)c(OC)cc1CNC(=O)c1ccc(S(=O)(=O)N2CC(C)OC(C)C2)cc1 (stereo unspecified)	none
CN(c1ccccc1C(=O)Nc1cccc(Cl)c1Cl)S(C)(=O)=O	KB-V1 cytotox 16µM
CC(=O)Nc1ccc(S(=O)(=O)NC2(C(F)(F)F)C(=O)Nc3c2c(=O)[nH]c(=O)n3-c2ccc(C)cc2)cc1 (stereo unspecified)	KB-3-1 tox inconclusive (no result: HT1080 IDH1KD tx, HT1080-NT tox)
CSCCC(c1nc2ccccc2[nH]1)n1c(-c2cc(C(F)(F)F)cc(C(F)(F)F)c2)nc2ccccc21 (stereo unspecified)	HT1080 IDH1KD tx 21µM, HT1080-NT tox 33µM, KB-V1 cytotox inconclusive (no result: ATXN2 expr inh, ATXN viability)
COc1cc(OC)cc(C(=O)O/N=C(\N)c2ccccn2)c1	none (no result: ATXN2 expr inh)
CCCCCNCc1ccc(Cl)cc1	none
Cc1cc(C)n2nc(C(=O)NCC3Cc4cccc(-c5ccc(S(C)(=O)=O)cc5)c4O3)cc2n1 (stereo unspecified)	none (no result: KB-3-1 tox, HT1080 IDH1KD tx, ATXN2 expr inh, HT1080-NT tox, KB-V1 cytotox)
COc1ccc(C2=CC(c3ccc(N(C)C)cc3)n3nnnc3N2)cc1 (stereo unspecified)	none (no result: HT1080 IDH1KD tx, HT1080-NT tox, ATXN viability)
COC(=O)c1ccc2c(C(=Nc3ccc(N(C)C(=O)CN4CCN(C)CC4)cc3)c3ccccc3)c(O)[nH]c2c1	ATXN2 expr inh 24.3µM (no result: KB-3-1 tox, HT1080 IDH1KD tx, HT1080-NT tox, KB-V1 cytotox, ATXN viability)
CCC(C)Sc1oc(-c2ccco2)nc1S(=O)(=O)c1ccc(Cl)cc1 (stereo unspecified)	none (no result: HT1080 IDH1KD tx, HT1080-NT tox)
Cc1cc(C)nc(N/N=C/c2ccccc2Cl)n1	none (no result: ATXN2 expr inh)
O=C(CSC1=NS(=O)(=O)c2ccccc21)Nc1ccccc1	KB-3-1 tox 14.6µM
O=C(Nc1nc(NC(=O)c2ccco2)n(-c2ccccc2)n1)c1ccccc1	KB-3-1 tox 16µM, HT1080 IDH1KD tx 2.5µM, ATXN2 expr inh inconclusive, HT1080-NT tox 10µM, KB-V1 cytotox 4.1µM
CCOCCCNC(=O)C(c1ccc(Cl)cc1)N(Cc1cccs1)C(=O)c1ccc(NC(C)=O)cc1 (stereo unspecified)	none (no result: HT1080 IDH1KD tx, HT1080-NT tox)
COc1cccc(/C=N/NC(=O)c2[nH]c(C)c(C(=O)N/N=C/c3cccc(OC)c3O)c2C)c1O	KB-3-1 tox inconclusive, ATXN2 expr inh 14µM
Cc1ccc(S(=O)(=O)N(CC(=O)NC2CCCC2)c2cccc(C)c2)cc1	KB-V1 cytotox 4.11µM
O=C(NNc1nc2ccccc2o1)c1ccccc1	ATXN2 expr inh 1.58µM
Cc1ccc(Nc2ncc(C(=O)Nc3ccc(F)cc3F)c3ccccc23)cc1Cl	none (no result: HT1080 IDH1KD tx, HT1080-NT tox)
O=C(Nc1ccc(Cl)c(Cl)c1)N[C@@H]1CC[C@@H](CCn2cc(C3CCCCC3)nn2)O[C@@H]1CO	KB-3-1 tox inconclusive, HT1080 IDH1KD tx 23µM, HT1080-NT tox 21µM (no result: ATXN2 expr inh, ATXN viability)
O=C1C=C(Nc2ccc(Cl)cc2)CC(c2ccccc2)C1 (stereo unspecified)	KB-3-1 tox inconclusive, HT1080 IDH1KD tx 9.2µM, HT1080-NT tox 11.6µM, KB-V1 cytotox inconclusive
C=CCc1cccc(/C=N/NC(=O)C(C)Nc2ccc(C)cc2)c1O (stereo unspecified)	KB-3-1 tox inconclusive, HT1080 IDH1KD tx inconclusive, ATXN2 expr inh 22µM, KB-V1 cytotox 21µM
Cc1ccc(S(=O)(=O)Nc2ccccc2NS(=O)(=O)c2ccc(C)cc2)cc1	KB-3-1 tox inconclusive, KB-V1 cytotox 20.6µM
O=C1Nc2ccc(Br)cc2/C1=C/C1CC=CCC1 (stereo unspecified)	KB-3-1 tox inconclusive, HT1080 IDH1KD tx 21µM, ATXN2 expr inh inconclusive, HT1080-NT tox inconclusive, ATXN viability inconclusive
Cc1cccc(NC(=S)NC2CCN(Cc3ccccc3)CC2)c1C	none
CCOC(=O)c1c(-c2ccccc2)csc1NC(=O)CSc1nc(N)cc(N)n1	KB-3-1 tox 6.5µM, KB-V1 cytotox 3.3µM
CNc1cc(-n2nc(C)cc2-c2ccccc2)ncn1	none
CC(C)(C)c1cc(C(C)(C)C)c(NC(=O)c2c[nH]c3ccccc3c2=O)cc1O	none (no result: KB-3-1 tox, HT1080 IDH1KD tx, HT1080-NT tox, KB-V1 cytotox, ATXN viability)
O=[N+]([O-])c1ccc(Sc2cccc3cccnc23)cc1	KB-V1 cytotox inconclusive
COc1ccc(C)cc1NC(=O)Cn1c(=O)c(C(F)(F)F)nc2ccccc21	none (no result: HT1080 IDH1KD tx, HT1080-NT tox)
C(=N\n1cnnc1)/c1cccc2ccccc12	KB-3-1 tox inconclusive, KB-V1 cytotox 10µM
Cc1ccccc1-n1cc(CNC(=O)CN2Cc3ccccc3OC(C)C2)cn1 (stereo unspecified)	none (no result: KB-3-1 tox, HT1080 IDH1KD tx, ATXN2 expr inh, HT1080-NT tox, KB-V1 cytotox)
OCc1ccnc2c(O)cccc12	KB-3-1 tox inconclusive, KB-V1 cytotox inconclusive

Compound activity from PubChem.
